# PubChem BioAssay AID1159602 (The Scripps Research Institute Molecular Screening Center, 2016)
# Among all 22,000 compounds or so, about 220 (1%) were called active. This is one part of a sample in which actives are shown more often than they occur. Rule as the data show it: active = inhibition above about 35%; inactive = the rest.
# Target: Mitogen-activated protein kinase kinase kinase 5 (Homo sapiens) (UniProt Q99683)
# Assay: blockers of MAP3K5 kinase activity – biochemical, AlphaScreen, primary screen (AID 1159602);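 also: 0% = median of compound wells and 100% = no enzyme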
# Details: AlphaScreen MKK6 phosphorylation by ASK1, luminescence; at 7.44 µM; stronger effect = higher value
# Sequence of Mitogen-activated protein kinase kinase kinase 5 (Homo sapiens) (Q99683 whole entry, looked up): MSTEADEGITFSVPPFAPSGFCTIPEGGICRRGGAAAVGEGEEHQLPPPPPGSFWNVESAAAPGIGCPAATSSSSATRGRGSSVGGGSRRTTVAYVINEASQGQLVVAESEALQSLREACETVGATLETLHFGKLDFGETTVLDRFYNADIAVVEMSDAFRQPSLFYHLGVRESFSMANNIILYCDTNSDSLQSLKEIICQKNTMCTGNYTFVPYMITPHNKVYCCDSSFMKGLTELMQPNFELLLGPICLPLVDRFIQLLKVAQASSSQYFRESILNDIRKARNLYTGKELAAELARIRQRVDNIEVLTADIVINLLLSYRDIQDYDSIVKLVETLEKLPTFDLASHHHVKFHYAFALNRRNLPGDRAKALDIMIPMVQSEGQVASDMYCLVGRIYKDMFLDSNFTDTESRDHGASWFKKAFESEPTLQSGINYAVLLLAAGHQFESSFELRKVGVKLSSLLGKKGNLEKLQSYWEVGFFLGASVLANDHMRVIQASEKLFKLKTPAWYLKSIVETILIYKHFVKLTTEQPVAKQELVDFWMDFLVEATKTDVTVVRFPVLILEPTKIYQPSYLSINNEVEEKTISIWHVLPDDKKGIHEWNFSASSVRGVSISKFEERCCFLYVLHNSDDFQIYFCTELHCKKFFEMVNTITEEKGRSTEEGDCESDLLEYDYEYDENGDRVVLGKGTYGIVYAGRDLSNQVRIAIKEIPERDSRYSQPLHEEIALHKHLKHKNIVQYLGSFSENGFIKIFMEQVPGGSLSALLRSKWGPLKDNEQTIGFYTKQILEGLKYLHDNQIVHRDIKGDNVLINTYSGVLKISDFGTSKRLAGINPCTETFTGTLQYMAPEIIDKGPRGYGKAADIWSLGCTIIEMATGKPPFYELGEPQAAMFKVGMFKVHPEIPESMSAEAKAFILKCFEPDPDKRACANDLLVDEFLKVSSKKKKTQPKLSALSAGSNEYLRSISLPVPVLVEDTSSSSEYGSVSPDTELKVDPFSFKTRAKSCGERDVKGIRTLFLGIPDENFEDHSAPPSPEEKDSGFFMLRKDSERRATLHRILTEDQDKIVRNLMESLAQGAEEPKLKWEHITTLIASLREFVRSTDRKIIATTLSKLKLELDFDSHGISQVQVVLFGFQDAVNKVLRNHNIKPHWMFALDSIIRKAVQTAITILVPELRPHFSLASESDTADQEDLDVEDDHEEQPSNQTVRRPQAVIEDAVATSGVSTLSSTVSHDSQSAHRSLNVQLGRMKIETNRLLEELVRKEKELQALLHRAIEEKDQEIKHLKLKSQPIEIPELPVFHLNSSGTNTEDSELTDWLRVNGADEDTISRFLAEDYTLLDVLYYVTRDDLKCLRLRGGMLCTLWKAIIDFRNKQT
row,SMILES,inhibition
1,O=C(Cc1cccc(Br)c1)Nc1cnn(-c2cccc(C(=O)Nc3ccc(N4CCOCC4)cc3)c2)c1,-2.11% (inactive)
2,CN(C)c1cccc(Nc2nc3ccc(C(=O)Nc4ccc(N5CCOCC5)cc4)cc3s2)c1,29% (inactive)
3,c1ccc(Nc2nccc(Nc3ccc(N4CCOCC4)cc3)n2)cc1,25.1% (inactive)
4,CN(C)c1cccc(Nc2ncc(C(=O)Nc3ccc4c(c3)OCO4)s2)c1,24.2% (inactive)
5,CCCNc1nc(N2CCc3ccccc3C2)nc2c1ncn2-c1ccccc1,6.17% (inactive)
6,O=C(NC1CC1)c1ccc(-c2nc(C(=O)NCc3cccc(C(F)(F)F)c3)cs2)cc1,-7.56% (inactive)
7,CNC(=O)c1ccccc1Nc1ccnc(Nc2ccc(N3CCOCC3)cc2)c1,8.11% (inactive)
8,CN1CCN(c2ccc(-c3cc(Nc4ccc(N5CCOCC5)cc4)nc(N)n3)cc2)CC1,17.6% (inactive)
9,O=C(Nc1cccc(Cl)c1N1CCC(N2CCCCC2)CC1)c1ccc(Br)o1,9.68% (inactive)
10,CCCNc1nc(-c2ccc(C(=O)N3CCN(C)CC3)cc2)nc2c1ncn2C(C)C,-4.93% (inactive)
11,Cc1nn(C)c(C)c1-c1nc(C(=O)NCCc2ccc(O)cc2)cs1,4.91% (inactive)
12,Nc1cccc(-c2nc(NCCc3ccc(O)cc3)c3ncn(Cc4ccc(C(F)(F)F)cc4)c3n2)c1,3.28% (inactive)
13,c1ccc(CNc2nc(N3CCN(c4ccccn4)CC3)nc3c2ncn3-c2ccsc2)cc1,19.3% (inactive)
14,CC(=O)Nc1ccc(Nc2nc(N3CCc4ccccc4C3)nc3c2ncn3C(C)C)cc1,14% (inactive)
15,Cc1cnc(Nc2cnccn2)nc1NCc1cccnc1,-9.12% (inactive)
16,FC(F)(F)c1cnc(Nc2ccc(N3CCOCC3)cc2)cc1-n1ncc2ccccc21,-0.62% (inactive)
17,Cc1cnc(Nc2ccc(N3CCOCC3)cc2)nc1NCc1cccc(C(F)(F)F)c1,41.4% (active)
18,Cc1cccc(CC(=O)Nc2cnn(-c3cccc(C(=O)Nc4ccc(N5CCOCC5)cc4)c3)c2)c1,16.2% (inactive)
19,FC(F)(F)c1cccc(CNc2ncnc3nc(Nc4ccncn4)[nH]c23)c1,14.3% (inactive)
20,COc1ccc(CCNc2cc(-c3ccc(OC)cc3)nc(N)n2)cc1,-5.04% (inactive)
21,Nc1nc(NCCCN2CCCC2=O)cc(Nc2cnccn2)n1,0.26% (inactive)
22,O=C(NCCN1CCOCC1)C1CCN(c2ccc(Nc3ccccc3)nn2)CC1,6.22% (inactive)

row,SMILES,inhibition
1,CCN(CC)C(=O)C1CCCN(c2nc3ncnc(NCCN4CCOCC4)c3[nH]2)C1 (stereo not given),1.62% (inactive)
2,c1ccc(-c2ncn[nH]2)c(Nc2ccnc(Nc3ccc(N4CCOCC4)cc3)c2)c1,37% (active)
3,CC(C)n1cnc2c(NC3CCN(Cc4ccccc4)CC3)nc(-c3ccc(N4CCOCC4)nc3)nc21,11% (inactive)
4,COc1cc(NC(=O)[C@H](N)c2ccc(F)cc2)c(F)cc1-c1cn[nH]c1,8.67% (inactive)
5,COc1ccc(-c2cccc(C(=O)Nc3ccccc3)n2)cn1,-3.52% (inactive)
6,COc1nc(Nc2ccccc2)nc(-c2csc3ccccc23)n1,-2.87% (inactive)
7,Fc1cnc(Nc2ccc(N3CCNCC3)cc2)cc1-n1cnc(Nc2ccccc2)n1,56.6% (active)
8,COc1cc2nc(NCc3cccnc3)nc(NCCN3CCOCC3)c2cc1OC,-7.09% (inactive)
9,CCNc1nc(C)cc(Nc2ccc(N3CCOCC3)cc2)n1,30.4% (inactive)
10,c1ccc(OCCNc2cc(-c3ccccc3)ncn2)cc1,-16.6% (inactive)
11,COc1ccc(CCNc2cc(C)nc(Nc3cccc(N(C)C)c3)n2)cc1,70.9% (active)
12,O=C(NC1CC1)c1ccc(-c2ccc(C(=O)NCc3cccc(C(F)(F)F)c3)s2)cc1,4.99% (inactive)
13,Cc1cc(NCc2cccnc2)nc(-c2ccc(C(N)=O)cc2)n1,1.31% (inactive)
14,CCCN1CCN(c2c(Cl)cccc2NC(=O)Nc2ccc(Br)cc2)CC1,-17.3% (inactive)
15,c1ccc(CN2CCC(Nc3nc(Nc4ccc(N5CCOCC5)cc4)c4ncn(C5CCCCC5)c4n3)CC2)cc1,22.4% (inactive)
16,Cc1noc(C)c1-c1nc(NC2CC2)c2ncn(-c3ccsc3)c2n1,-7.13% (inactive)
17,COc1cc(Nc2nc(Nc3cccc(N(C)C)c3)nc3nc[nH]c23)cc(OC)c1OC,27% (inactive)
18,Nc1nc(Nc2ccc(N3CCOCC3)cc2)cc(-c2ccc3[nH]ccc3c2)n1,41.8% (active)
19,Cc1cc(NCCO)nc(Nc2nccc3ccccc23)n1,-10.4% (inactive)
20,c1ccc(OCCNc2cc(NCc3ccc4c(c3)OCO4)ncn2)cc1,11.6% (inactive)
21,CC(C)[C@@H](O)C(=O)N1CCC[C@@H]1C(=O)Nc1ccc2[nH]ncc2c1,4.14% (inactive)
22,Cc1cnc(N2CCc3ccccc3C2)nc1NCCN(C(C)C)C(C)C,-16.8% (inactive)

row,SMILES,inhibition
1,CN(C)CCCNC(=O)c1ccc2c(c1)CC(c1nc3ccc(-c4ccnc(N)n4)cc3[nH]1)CO2 (stereo not given),12.4% (inactive)
2,O=C(NC1CC1)c1ccc(-c2ncc(C(=O)Nc3ccc(N4CCOCC4)cc3)s2)cc1,1.95% (inactive)
3,Cc1ccc(C(=O)N2CCCC(Nc3cccc4cncc(C)c34)C2)cc1F (stereo not given),-24.3% (inactive)
4,CC(=O)Nc1ccc(Nc2cc(C)nc(NCc3ccc4c(c3)OCO4)n2)cc1,5.86% (inactive)
5,Cn1c(Nc2nc(NCCN3CCOCC3)c3ncn(-c4ccccc4)c3n2)nc2ccccc21,-13.6% (inactive)
6,c1ccc(-n2cnc3c(NCCN4CCOCC4)nc(Nc4ccc(-n5ccnc5)cc4)nc32)cc1,5.99% (inactive)
7,CN(C)c1cccc(Nc2nccc(Nc3ccccc3)n2)c1,13% (inactive)
8,COc1cc(Nc2nc(NCc3cccc(C(F)(F)F)c3)c3ncn(-c4ccsc4)c3n2)cc(OC)c1OC,15.7% (inactive)
9,Nc1nc(NCCO)cc(N2CCOCC2)n1,-6.61% (inactive)
10,Cc1[nH]ncc1-c1ccc(NC(=O)CCc2ccccc2)cc1,1.62% (inactive)
11,CCNc1nc(NCCOc2ccccc2)c2ncn(Cc3ccc(C(F)(F)F)cc3)c2n1,-5.64% (inactive)
12,CNC(=O)c1cc(F)ccc1Nc1cc(Nc2ccc3c(c2)CCC(=O)N3)ncc1C(F)(F)F,2.41% (inactive)
13,c1cn(-c2ccc(Nc3nc4ncnc(NC5CC5)c4[nH]3)cc2)cn1,18.6% (inactive)
14,FC(F)(F)c1cccc(CNc2nc(N3CCN(c4ccccn4)CC3)nc3c2ncn3-c2ccsc2)c1,40.9% (active)
15,O=C(NC1CC1)c1ccc(-c2nc(NC3CCN(Cc4ccccc4)CC3)c3ncn(C4CCCCC4)c3n2)cc1,9.66% (inactive)
16,CC(C)C[C@H](O)C(=O)NC1CCC(Nc2ccc3[nH]ncc3c2)CC1 (stereo not given in full),-17% (inactive)
17,CC(C)n1cnc2c(NCc3ccccc3)nc(NC3CCC(O)CC3)nc21 (stereo not given),-16.8% (inactive)
18,CC(=O)Nc1ccc(NC(=O)c2csc(-c3c(C)nn(C)c3C)n2)cc1,11% (inactive)
19,O=C1CCCN1CCCNc1cc(NCc2cccnc2)ncn1,2.26% (inactive)
20,COc1ccc(CCNc2ncnc3c2nc(Nc2cccc(N(C)C)c2)n3C(C)C)cc1,27.5% (inactive)
21,CC(C)n1cnc2c(Nc3ccc(N4CCOCC4)cc3)nc(Nc3ccncc3)nc21,4.78% (inactive)
22,O=C(Nc1ccc2[nH]ncc2c1)C1CCN(C(=O)[C@H](O)c2cccc(Cl)c2)C1 (stereo not given in full),-11.7% (inactive)

row,SMILES,inhibition
1,COc1cc2nc(Nc3ccc4ncccc4c3)nc(Nc3ccc(NC(C)=O)cc3)c2cc1OC,35.6% (active)
2,Cn1c(C2COc3ccccc3O2)nc2ccc(-c3cn[nH]c3)cc21 (stereo not given),8.71% (inactive)
3,CCN(CC)C(=O)C1CCCN(c2nc(Nc3ccc(NC(C)=O)cc3)c3ncn(C4CCCCC4)c3n2)C1 (stereo not given),-11% (inactive)
4,CCN(CC)CCNC(=O)c1ccc(Nc2cc(Nc3ccccc3C(=O)NC)c(C(F)(F)F)cn2)c(C)c1,-5.11% (inactive)
5,O=C(Nc1ccc(N2CCOCC2)cc1)c1cccc(N2CCC(N3CCOCC3)CC2)n1,13.2% (inactive)
6,c1ccc(-n2cnc(-c3ccnc(Nc4ccc(N5CCOCC5)cc4)c3)n2)cc1,9.1% (inactive)
7,FC(F)(F)c1ccc(Cn2cnc3c(NC4CCN(Cc5ccccc5)CC4)nc(Nc4nccc5ccccc45)nc32)cc1,7.54% (inactive)
8,Cc1noc(C)c1-c1cc(C(=O)NCc2cccc(C(F)(F)F)c2)ccn1,1.72% (inactive)
9,Nc1cccc(-c2cc(Nc3ccccc3)ncn2)c1,4.09% (inactive)
10,FC(F)(F)c1cccc(CNc2ncnc3nc(N4CCC(N5CCOCC5)CC4)[nH]c23)c1,-8.59% (inactive)
11,COc1ccc(CCNC(=O)c2cccc(-c3ccc(C(N)=O)cc3)n2)cc1,0.41% (inactive)
12,CC(C)n1c(N2CCOCC2)nc2c(Nc3ccc(Oc4ccccc4)cc3)ncnc21,-3.94% (inactive)
13,CCCNc1cc(NC2CCN(Cc3ccccc3)CC2)nc(N)n1,6.95% (inactive)
14,Cc1cc(NC2CC2)nc(NCCCN2CCCC2=O)n1,7.09% (inactive)
15,Cc1cc(Nc2ccc3c(c2)OCO3)nc(Nc2cccc(N(C)C)c2)n1,62.2% (active)
16,CC(=O)Nc1ccc(Nc2ncnc3c2nc(NCCN2CCOCC2)n3C(C)C)cc1,-3.14% (inactive)
17,O=C1CCCN1CCn1cnc2c(NC3CC3)nc(NCc3ccc4c(c3)OCO4)nc21,-15.8% (inactive)
18,CC(=O)Nc1ccc(Nc2ccnc(N3CCC(N4CCOCC4)CC3)n2)cc1,-0.1% (inactive)
19,Cc1cc(NC2CCN(Cc3ccccc3)CC2)nc(Nc2ccccc2)n1,12.7% (inactive)
